Eight molecules from PubChem BioAssay (Tox21) can be followed below.

Test [1] in a line: qHTS assay to identify small molecule that activate the aryl hydrocarbon receptor (AhR) signaling pathway - cell viability counter screen (AID 743086). Further: series mostly up to about 70 µM; nearly all actives have a fitted effect of over 45% in size. Put shortly: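 Cytotoxicity counter screen: CellTiter-Fluor signal (30 min, 37 C) in 4000 HepG2 cells/well carrying the DRE-luciferase reporter, following 24 h compound exposure at 37 C.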
For test [2], the target named is Peroxisome proliferator-activated receptor gamma (Homo sapiens) (UniProt P37231). Kind of test: qHTS assay to identify small molecule agonists of the peroxisome proliferator-activated receptor gamma (PPARg) signaling pathway (AID 743094; active means well fitted activation curve with a large enough effect in the signal ratio in the repeat runs, not every such curve was filed as active; the % refers to the signal ratio). The method, boiled down: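 Fluorescence-based beta-lactamase readout in HEK293H PPARg UAS-bla cells after 17 h compound exposure (37C) and 1 h B/G FRET substrate incubation at room temperature.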
Chain of Peroxisome proliferator-activated receptor gamma (Homo sapiens) (P37231 whole entry, looked up): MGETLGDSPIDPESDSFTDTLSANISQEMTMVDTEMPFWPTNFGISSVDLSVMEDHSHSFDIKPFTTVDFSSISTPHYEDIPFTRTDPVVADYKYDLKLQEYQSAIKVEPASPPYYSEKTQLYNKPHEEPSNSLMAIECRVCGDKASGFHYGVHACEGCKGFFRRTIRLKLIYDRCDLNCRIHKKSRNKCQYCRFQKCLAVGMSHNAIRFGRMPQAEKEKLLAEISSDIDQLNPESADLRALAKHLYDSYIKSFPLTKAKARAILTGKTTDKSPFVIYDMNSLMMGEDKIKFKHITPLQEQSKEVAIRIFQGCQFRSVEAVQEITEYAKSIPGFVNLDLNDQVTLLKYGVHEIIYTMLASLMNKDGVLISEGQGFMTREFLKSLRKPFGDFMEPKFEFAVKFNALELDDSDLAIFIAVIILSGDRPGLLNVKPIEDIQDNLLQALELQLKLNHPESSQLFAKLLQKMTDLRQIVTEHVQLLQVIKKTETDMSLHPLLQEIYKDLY
On the technique in general: qHTS replaces the single test concentration by a dilution series.

The target is the same in test [3]. The test is described as follows: qHTS assay to identify small molecule antagonists of the peroxisome proliferator-activated receptor gamma (PPARg) signaling pathway (AID 743191; calls by dose curve; further: nearly all actives have a fitted effect of over 30% in size; further: potency means the concentration at half of the fitted maximal effect). The method, boiled down: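 Beta-lactamase reporter under UAS control in HEK293H PPARg-bla cells; compound treatment 17 h at 37C. Read-out: fluorescence intensity after 1 h room-temperature incubation with LiveBLAzer B/G FRET substrate.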

A short description of test [4]: qHTS assay to identify small molecule antagonists of the peroxisome proliferator-activated receptor gamma (PPARg) signaling pathway - cell viability counter screen (AID 743194). Further: nearly all actives have a fitted effect of over 55% in size. Further: potency means the concentration at half of the fitted maximal effect. Particulars: Potency: co-treated with 50 nM rosiglitazone unless noted. The method, boiled down: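 Viability was measured as CellTiter-Glo luminescence in GeneBLAzer PPARg UAS-bla HEK293H cells. These cells had been exposed 17 h at 37 C to compounds together with rosiglitazone at 50 nM final, with the beta-lactamase readout taken in the same wells.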

Test [5] can be described thus: qHTS assay for small molecule agonists of the antioxidant response element (ARE) signaling pathway (AID 743202; active means well fitted activation curve with a large enough effect in the signal ratio in the repeat runs, not every such curve was filed as active; the % refers to the signal ratio; further: potency means the concentration at half of the fitted maximal effect). The method, boiled down:
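Beta-lactamase reporter activity, read as fluorescence intensity, reflects ARE/Nrf2 pathway induction in HepG2 cells after 16 h compound exposure at 37 C; substrate loading was 2 h at room temperature.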

The nature of test [6]: qHTS assay for small molecule agonists of the antioxidant response element (ARE) signaling pathway - cell viability counter screen (AID 743203; calls by dose curve; further: nearly all actives have a fitted effect of over 55% in size). Put shortly: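 Parallel cytotoxicity read-out for the ARE-bla screen: HepG2 reporter cells, 16 hrs with compounds, then CellTiter-Glo luminescence.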
Test [7] in a line: qHTS assay for small molecule activators of the heat shock response signaling pathway - cell viability counter screen (AID 743209). Further: nearly all actives have a fitted effect of over 50% in size. Further: potency means the concentration at half of the fitted maximal effect. The method, boiled down:
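To flag cytotoxic compounds, HSE-bla HeLa cells plated at 1500 cells/well were dosed for 5 h at 37 C, followed by the reporter FRET read and then CellTiter-Glo, with luminescence recorded 30 min after reagent addition.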

A short description of test [8]: qHTS assay for small molecule activators of the heat shock response signaling pathway (AID 743210; active means well fitted activation curve with a large enough effect in the signal ratio in the repeat runs, with a control signal flat, not every such curve was filed as active; the % refers to the signal ratio;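 further: HeLa cells with beta-lactamase reporter driven by heat shock elements; series mostly up to about 63 µM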). Put shortly:
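Fluorescence from a cleaved B/G FRET substrate (2.5 h, room temp) reports HSE-driven beta-lactamase in HeLa cells treated 5 h at 37 C with DMSO-dissolved compounds.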

The nature of test [9]: qHTS assay to identify small molecule agonists of the peroxisome proliferator-activated receptor delta (PPARd) signaling pathway - cell viability counter screen (AID 743211). Further: nearly all actives have a fitted effect of over 55% in size. Further: potency means the concentration at half of the fitted maximal effect. Put shortly: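 In the same wells used for beta-lactamase reporter measurement, cytotoxicity is scored by CellTiter-Glo. HEK293H PPARd-bla cells receive compound for 17 h at 37C following a 5 h settling period.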

The nature of test [10]: qHTS assay to identify small molecule antagonists of the peroxisome proliferator-activated receptor delta (PPARd) signaling pathway - cell viability counter screen (AID 743213). Further: nearly all actives have a fitted effect of over 50% in size. Further: potency means the concentration at half of the fitted maximal effect. The method, boiled down: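 PPARd-bla HEK293H cells (3000/well) got compound plus 300 nM L165041 agonist for 17 h at 37 C. Viability in the same wells came from CellTiter-Glo luminescence after 30 min at room temperature.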

Test [11] can be described thus: qHTS assay to identify small molecule agonists of the farnesoid-X-receptor (FXR) signaling pathway - cell viability counter screen (AID 743218). Further: nearly all actives have a fitted effect of over 45% in size. Further: potency means the concentration at half of the fitted maximal effect. The method, boiled down:
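Same-well cytotoxicity check on FXR-UAS-bla HEK 293T cells: 5 h attachment, 16 h compound at 37 C, CellTiter-Glo luminescence read at room temperature after 30 min.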

Test [12] in a line: qHTS assay to identify small molecule antagonists of the farnesoid-X-receptor (FXR) signaling pathway - cell viability counter screen (AID 743221; active means well fitted cell-killing curve with a large enough effect in the repeat runs, not every such curve was filed as active; further: nearly all actives have a fitted effect of over 50% in size). The method, boiled down: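 Here viability was scored by luminescence after CellTiter-Glo addition to wells already read for beta-lactamase. Prior treatment: compound plus CDCA (50 uM final), 16 h, 37 C, HEK 293T FXR-bla cells.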

Test [13] can be described thus: qHTS assay to identify small molecule agonists of the NFkB signaling pathway - cell viability counter screen (AID 1159515; calls by dose curve; further: series mostly up to about 61 µM; nearly all actives have a fitted effect of over 55% in size). The method, boiled down:
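Counter screen run alongside the NFkB-bla agonist assay: ME-180 reporter cells exposed to compounds for 5 hr, then lysed with CellTiter-Glo in the same wells. Luminescence, read after 30 min, reflects viable cells.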

The target of test [14] is Peroxisome proliferator-activated receptor delta (Homo sapiens) (UniProt Q03181). The test is described as follows: qHTS assay to identify small molecule agonists of the peroxisome proliferator-activated receptor delta (PPARd) signaling pathway (AID 743212; calls by dose curve;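 further: HEK293H cells with PPARd UAS beta-lactamase reporter GeneBLAzer system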). The method, boiled down: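 Steps: seed PPARd-bla HEK293H cells; incubate 5 h, 37 C, 5% CO2; add compounds in DMSO; incubate, 37 C; add LiveBLAzer B/G FRET substrate; hold 2 h at room temperature; measure fluorescence.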
Chain of Peroxisome proliferator-activated receptor delta (Homo sapiens) (Q03181 whole entry, looked up): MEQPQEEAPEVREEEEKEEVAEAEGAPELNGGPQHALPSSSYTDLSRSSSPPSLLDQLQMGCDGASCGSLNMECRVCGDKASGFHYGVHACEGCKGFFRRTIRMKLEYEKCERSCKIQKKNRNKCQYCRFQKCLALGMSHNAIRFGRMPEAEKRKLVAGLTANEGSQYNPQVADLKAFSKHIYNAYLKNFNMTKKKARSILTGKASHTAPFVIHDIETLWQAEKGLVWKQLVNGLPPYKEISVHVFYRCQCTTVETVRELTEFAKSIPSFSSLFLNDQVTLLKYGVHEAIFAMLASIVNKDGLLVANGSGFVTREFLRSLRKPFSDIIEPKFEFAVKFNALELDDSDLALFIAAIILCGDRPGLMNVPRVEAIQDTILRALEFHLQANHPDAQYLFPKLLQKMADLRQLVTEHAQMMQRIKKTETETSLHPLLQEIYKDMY

Test [15] has the same target. The test is described as follows: qHTS assay to identify small molecule antagonists of the peroxisome proliferator-activated receptor delta (PPARd) signaling pathway (AID 743215; active means well fitted inhibition curve with a large enough effect in the signal ratio in the repeat runs, not every such curve was filed as active; the % refers to the signal ratio;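 further: cells stimulated with agonist L165041 at 300 nM final during compound exposure; series mostly up to about 62 µM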). The method, boiled down: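 Screen format: qHTS, antagonist mode. HEK293H PPARd-bla cells received compound and 300 nM L165041 (final), 17 h, 37 C. Beta-lactamase detected via FRET substrate fluorescence, 2 h, room temperature.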

Test [16] addresses Vitamin D3 receptor (Homo sapiens) (UniProt P11473). The test is described as follows: qHTS assay to identify small molecule antagonists of the vitamin D receptor (VDR) signaling pathway (AID 743223; active means well fitted inhibition curve with a large enough effect in the signal ratio in the repeat runs, not every such curve was filed as active; the % refers to the signal ratio). Put shortly:
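Inhibition of agonist-driven VDR signalling is scored in VDR-bla cells: 3 nM final 1alpha,25-dihydroxyvitamin D3 plus compound, 16 h at 37C, then beta-lactamase detection by FRET substrate fluorescence after 2 h.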

Test [17] is described as follows: qHTS assay to identify small molecule agonists of the vitamin D receptor (VDR) signaling pathway - cell viability counter screen (AID 743224). Further: nearly all actives have a fitted effect of over 50% in size. Further: potency means the concentration at half of the fitted maximal effect. Put shortly:
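Counter screen for cytotoxicity: VDR-bla cells at 2,000 cells/well, 16 h compound exposure, then CellTiter-Glo luminescence after the beta-lactamase measurement.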

Test [18] is described as follows: qHTS assay to identify small molecule antagonists of the vitamin D receptor (VDR) signaling pathway - cell viability counter screen (AID 743225). Further: nearly all actives have a fitted effect of over 50% in size. Put shortly: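 Compounds were pinned onto VDR-bla HEK 293T cells together with 1-alpha,25-dihydroxyvitamin D3 at 3 nM final. After 16 h at 37C and 5% CO2 plus the reporter readout, cell viability was measured by CellTiter-Glo luminescence (30 min, room temperature).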

“And” between values parts separate entries of the source, which are not always exact repeats. Equal values may be shown once. Results filed as inconclusive are left out. More than one record can exist for a structure, and the calls need not agree. The source made the active and inactive calls. Unless noted, the call rests on the fitted dose curve; in most records, active means well fitted curve in the direction sought with a large enough effect in the repeat runs; inconclusive means weak or mixed curves; inactive means no such curve, though single readings can be large; an effect the other way counts as inactive or inconclusive.

Chain of Vitamin D3 receptor (Homo sapiens) (P11473 whole entry, looked up): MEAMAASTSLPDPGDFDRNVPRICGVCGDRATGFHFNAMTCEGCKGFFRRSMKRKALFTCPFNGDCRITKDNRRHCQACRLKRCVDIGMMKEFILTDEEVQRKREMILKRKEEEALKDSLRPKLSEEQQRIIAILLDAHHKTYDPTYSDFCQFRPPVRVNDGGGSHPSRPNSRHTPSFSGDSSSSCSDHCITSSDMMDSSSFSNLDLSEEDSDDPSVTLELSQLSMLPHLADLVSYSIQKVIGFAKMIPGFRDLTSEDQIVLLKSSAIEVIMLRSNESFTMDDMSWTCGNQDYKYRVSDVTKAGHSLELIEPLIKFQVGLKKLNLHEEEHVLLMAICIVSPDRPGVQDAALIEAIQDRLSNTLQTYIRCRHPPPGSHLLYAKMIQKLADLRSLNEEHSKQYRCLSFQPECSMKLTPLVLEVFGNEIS

Take `CCCCCCCCCCn1cc[n+](C)c1`: the Potency result in test [1], in [3], in [6], in test [12] and in [13] was “inactive” throughout. Also, the call in [2] and in [8] was inactive. The Potency was 22.1 µM [setting not given] (active) and 24.6 µM [setting not given] (active) and 4.89 µM [setting not given] (active) in test [4]; 2.19 µM (active) and 4.85 µM (active) and 2.16 µM (active) in [5]; 39.3 µM (active) in test [7]; 4.41 µM (active) and 24.6 µM (active) and 35.6 µM (active) in test [9]; 22.1 µM (active) in [10]; 55.5 µM (active) and inactive in test [11].

For the molecule `Nc1ccc(Cl)cc1`, the Potency entry in test [1], in test [4], in [5], in test [6], in test [9] and in [10] was “inactive” throughout. In addition, the Potency result in test [11], in test [12] and in test [13] was “inactive” each time. The call in test [2], in test [8], in test [14] and in test [15] was inactive. Further, the Potency in test [3] was 0.0871 µM (active).

Consider `C=CCOC(Cn1ccnc1)c1ccc(Cl)cc1Cl` (stereo unspecified), for which the Potency result in test [1], in [3], in [4], in [6], in test [7] and in test [10] was “inactive” in each case. Also, the Potency entry in [11], in [12], in test [16] and in test [13] was “inactive” each time. The result in test [2] was inactive. For the same molecule, the Potency in test [9] was 49 µM (active) and inactive; in test [17] it was 54.9 µM (active) and inactive.

For the molecule `O=C(O)C(Cl)(Cl)Cl`, the Potency result in test [1], in test [3], in [4], in test [5], in test [6] and in test [9] was “inactive” in each case. In addition, the Potency result in test [10], in test [11], in test [12], in test [16], in test [17] and in [13] was “inactive” in each case. Besides, the call in test [2], in test [8], in test [14] and in test [15] was inactive.

For `Cc1cc(Cl)ccc1OCC(=O)O`, the Potency result in [1], in [3], in test [4], in test [5], in test [6] and in test [9] was “inactive” throughout. The Potency entry in test [10], in [11], in [12], in [16], in test [17] and in [13] was “inactive” in each case. Further, the molecule was called inactive in test [2] and in test [8].

Turning to `O=[N+]([O-])c1ccccc1O`, the Potency entry in test [1], in test [3], in test [4], in [5], in test [6] and in test [9] was “inactive” throughout. For the same molecule, the Potency result in test [10], in test [11], in test [12], in test [17] and in test [13] was “inactive” throughout. The call in test [2] and in test [8] was inactive.

For `O=c1[nH]c(=O)n(Cl)c(=O)n1Cl`, the Potency result in test [1], in test [3], in test [4], in test [5], in [6] and in test [9] was “inactive” in each case. Moreover, the Potency entry in [10], in test [11], in test [12], in test [17] and in test [13] was “inactive” throughout. Further, in test [2], the outcome was inactive.

As for `CCCn1cc[n+](C)c1`, the Potency entry in test [1], in [3], in [4], in test [5], in [6] and in test [9] was “inactive” each time. The Potency entry in [10], in test [11], in [12], in test [17], in test [18] and in [13] was “inactive” each time. Also, the outcome in [2], in [8], in [14] and in test [15] was inactive.
